Data: PubChem BioAssay AID463173 (ICCB-Longwood Screening Facility, Harvard Medical School, 2010)
The whole screen tested about 52,000 compounds, of which about 1,700 (3.3%) were called active. What follows is part of a selection rich in actives, with near analogues and random picks from the rest. Values without a mark were called inactive. Cut-off read from the data, not from the text of the source: active = survival mostly below about 52% (no sharp cut-off); inactive = mostly above about 56%.

tested on: Wild type; assay: growth inhibition of S. aureus wild type versus tarO mutant, primary screen, teichoic acid synthesis inhibitors, RN4220, OD600 (AID 463173); details: S. aureus RN4220 wild type/DeltatarO growth, OD600, 18 h, stronger effect = lower value, screened at 18.75 µg/mL (by protocol)

First: Cc1ccoc1C(=O)Nc1ccccc1C(=O)O
Second: COc1ccccc1C(=O)Nc1ccccc1OCc1cc(=O)n2ccccc2n1
The survival of the first is higher: 102% for the first, 92% for the second.

Compared with `Cc1ccc(NC(=O)C2CC(=O)n3cnnc3N2)cc1Cl` (stereo not given), `O=C(Nc1cccc(F)c1)c1cnc2sc(N3CCCC3)nn2c1=O` is lower in survival: 105% for the first, 74% for the second.

Compared with `COCCNC(=O)CCn1c(=O)c2cc(OC)c(OC)cc2n(CC(=O)Nc2ccccc2OC)c1=O`, `COc1ccc2c(c1)c1c(c(=O)n(-c3cccc(C)c3)c(=O)n1CC(=O)NCCC1=CCCCC1)n2C` is lower in survival: 89% for the first, 74% for the second.

Compared with `COc1ccccc1NC(=O)c1cn(-c2ccccc2)nc1-c1ccccc1`, `COc1ccc(NC(=O)c2cn(-c3ccccc3)nc2-c2ccc(C)cc2)cc1` is higher in survival: 81% for the first, 93% for the second.

First: COC(=O)C1(C)NC(c2ccccc2C)C2C(=O)N(C)C(=O)C21 (stereo not given)
Second: CCOc1ccc(CNC(=O)CCn2nc(C)c3c(C)n(-c4ccccc4)nc3c2=O)cc1
The survival of the first is lower: 98% for the first, 129% for the second.

First: CCOC(=O)C1=C(CN2CCN(c3ccccc3)CC2)NC(=O)NC1c1ccc(C)cc1 (stereo not given)
Second: CCOC(=O)c1cnc(N2CCN(c3ccc(C)cc3C)CC2)c2ccccc12
The survival of the first is higher: 127% for the first, 112% for the second.

Going from `COc1ccc(Cn2c(=O)sc3ccccc32)cc1` to `CCOc1ccc(Cn2c(=O)sc3ccccc32)cc1`, the survival falls from 111% to 72%.

Going from `O=c1sc2ccccc2n1CCc1ccccc1` to `O=c1sc2ccccc2n1CCCOc1ccccc1`, the survival rises from 108% to 116%.

Compared with `CCCCOc1ccc(Cn2c(=O)oc3ccccc32)cc1`, `CC(C)CCOc1ccc(Cn2c(=O)oc3ccccc32)cc1` is higher in survival: 113% for the first, 121% for the second.

Compared with `O=C(CC1N=C2c3ccccc3N=C(SCC(=O)Nc3ccc(F)cc3)N2C1=O)NCc1ccc2c(c1)OCO2` (stereo not given), `O=C(NCc1ccc(F)cc1)c1cc2c(s1)-c1ccccc1SC2` is lower in survival: 80% for the first, 50% for the second.

Compared with `COc1ccc2cc3cc(C(=O)NCc4ccccc4OC)oc3nc2c1`, `COc1ccccc1-c1cc2nc(C)c(CCC(=O)NCc3cccc(Cl)c3)c(C)n2n1` is higher in survival: 80% for the first, 112% for the second.

First: Cc1cccc(-c2nc(Cn3c(SCc4cccc(C(F)(F)F)c4)nc4ccncc43)c(C)o2)c1
Second: Cc1ccc2oc(-c3cc(NC(=O)Cc4ccccc4)ccc3Cl)nc2c1
The survival of the first is higher: 81% for the first, 70% for the second.

`Cc1ccc(C(=O)ON=C2CCN(C)CC2)cc1` and `CN1CCN(CC(=O)Nc2ccc(C(=O)NCC3CCCO3)cc2)CC1` (stereo not given) are the same in survival: 108% for the first, 108% for the second.

Going from `COc1ccccc1CNC(=O)Cn1cc2c(n1)-c1c(oc(C(=O)N3CCOCC3)c1C)CC2` to `CCOC(=O)c1cc(S(=O)(=O)N2CCN(c3ccccc3OC)CC2)[nH]n1`, the survival rises from 84% to 124%.

First: COc1cc2oc(=O)c(CC(=O)N3CCCCC3)c(C)c2cc1Cl
Second: CCOC(=O)c1noc2ncnc(N3CCN(c4cccc(Cl)c4)CC3)c12
The survival of the first is higher: 84% for the first, 75% for the second.

Compared with `Cc1ccc(OCC(=O)Nc2c(C(=O)c3ccc(Cl)cc3)oc3ccccc23)cc1C`, `Cc1ccc2oc(-c3cc(NC(=O)c4oc5ccccc5c4C)ccc3Cl)nc2c1` is lower in survival: 129% for the first, 81% for the second.

Compared with `COC(=O)c1cnc(N2CCN(c3ccccc3F)CC2)c2ccccc12`, `CCOC(=O)c1cnc(N2CCN(c3cccc(C)c3C)CC2)c2ccccc12` is lower in survival: 93% for the first, 85% for the second.

First: CCOC(=O)c1cc(S(=O)(=O)N2CCN(c3cccc(C)c3C)CC2)[nH]n1
Second: CCOC(=O)c1cnc2cc(C(F)(F)F)ccc2c1N1CCN(c2cccc(Cl)c2)CC1
The survival of the first is higher: 72% for the first, 55% for the second.

Going from `CCOC(=O)c1cnc2cc(C(F)(F)F)ccc2c1N1CCN(c2ccc(F)cc2)CC1` to `O=C(NCCCN1CCN(c2ccc(F)cc2)CC1)c1cc2c(s1)-c1ccccc1OC2`, the survival rises from 58% to 62%.

Compared with `O=C(Cn1c(=O)n(-c2ccccc2)c(=O)c2sc3ccccc3c21)NC1CCCC1`, `O=C(NCCCN1CCN(c2ccccc2)CC1)c1cc2c(s1)-c1ccccc1OC2` is lower in survival: 138% for the first, 69% for the second.

First: CC(C)(C)OC(=O)N1CCC2(CC1)C(C#N)=C(N)OC1=C2C(=O)CCC1
Second: CCCN1CCN(CCCNC(=O)c2cc3c(s2)-c2ccccc2OC3)CC1
The survival of the first is higher: 104% for the first, 83% for the second.

Going from `CCN(CC)C(C)C(=O)Nc1c(C)cccc1C` (stereo not given) to `CCc1cccc(NC(=O)c2cc3c(s2)-c2ccccc2OC3)c1`, the survival falls from 109% to 86%.

First: Cc1ccc2oc(-c3cc(NC(=O)/C=C/c4ccco4)ccc3Cl)nc2c1
Second: O=C(Nc1ccc(Cl)c(-c2nc3ccccc3o2)c1)c1cccc2c(Cl)cccc12
The survival of the first is lower: 25% for the first, 67% for the second.

Going from `CC(C)c1ccc(NC(=O)c2cc3c(=O)oc4ccccc4c3s2)cc1` to `CCOc1ccc(NC(=O)c2cc3c(s2)-c2ccccc2OC3)cc1`, the survival rises from 87% to 100%.

First: CCOC(=O)c1c(-c2ccc(OC)cc2)oc2ccc(OCc3ccc(F)cc3F)cc12
Second: O=C(NCCc1ccc(Cl)cc1)c1cc2c(s1)-c1ccccc1OC2
The survival of the first is lower: 42% for the first, 105% for the second.

For `O=C(NCc1ccc(Cl)cc1)c1cc2c(s1)-c1ccccc1SC2`, the survival was 62%.

`COc1ccc(-c2nn(-c3ccccc3)cc2C(=O)Nc2ccccc2OC)cc1` was tested, and the survival was 3% (active).
For `CC(C)CCOc1ccc(Cn2c(=O)sc3ccccc32)cc1`, the survival was -3% (active).
`CCCOc1ccc(Cn2c(=O)sc3ccccc32)cc1` was tested, and the survival was -4% (active).
With `CCCCOc1ccc(Cn2c(=O)sc3ccccc32)cc1` the survival was -4% (active).
For `CCOC(=O)c1cnc2ccc(OCC)cc2c1N1CCN(c2cccc(Cl)c2)CC1`, the survival was -9% (active).
`CCOC(=O)c1cnc2c(OC)cccc2c1N1CCN(c2ccccc2F)CC1` was tested, and the survival was -14% (active).
For `CCOC(=O)c1cc(S(=O)(=O)N2CCN(c3ccccc3F)CC2)[nH]n1`, the survival was -6% (active).
For `CCOC(=O)c1cnc2ccc(OCC)cc2c1N1CCN(c2ccccc2F)CC1`, the survival was -12% (active).
For `Cc1ccc2oc(-c3cc(NC(=O)c4ccco4)ccc3Cl)nc2c1`, the survival was 1% (active).
For `COc1c(C)cccc1C(=O)Nc1ccc(Cl)c(-c2nc3cc(C)ccc3o2)c1`, the survival was -6% (active).
`CCN(CC)CCOC(=O)c1ccc(NC(=O)c2cc3c(s2)-c2ccccc2OC3)cc1` was tested, and the survival was 5% (active).
For `O=C(NCCCN1CCN(c2ccccc2F)CC1)c1cc2c(s1)-c1ccccc1OC2`, the survival was 11% (active).
With `CCCN(C(=O)c1cc2c(s1)-c1ccccc1OC2)c1ccccc1F` the survival was -2% (active).
With `CCCN(C(=O)c1cc2c(s1)-c1ccccc1SC2)c1ccccc1F` the survival was 1% (active).
